What all share (assay): yeast three-hybrid, YBZ-1, SC-Leu-His + 0.5 mM 3-AT, 4 days
Holding throughout (details): tags: N-Gal4 AD-HA kept; label: inside an RPR1-promoter hybrid RNA with tandem MS2 sites; ssRNA

One test addresses PUM1 PUF domain R5-HRS (Homo sapiens, UniProt Q14671 828-1176, C1007H;Q1011S). In short, it runs like this:
(§1)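 Each repeat of the Pumilio-1 PUF domain was randomized at its three base-contacting residues, and these libraries were co-expressed from a centromeric plasmid with matching RNA elements in strain YBZ-1. After four days on SC-Leu (input) or SC-Leu-His + 0.5 mM 3-AT (selection), the repeat regions were PCR-amplified and Illumina-sequenced. The interaction score compares variant frequency between input and selection as a log change, computed in log2 with a pseudocount of 1 for absent variants.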

The next test has as its target PUM1 PUF domain R4-GNG (Homo sapiens, UniProt Q14671 828-1176, N971G;H972N;Q975G). In short, it runs like this:
as §1

The target in another test is PUM1 PUF domain R3-DHR (Homo sapiens, UniProt Q14671 828-1176, C935D;R936H;Q939R). In short, it runs like this:
as §1

The target of a further test is PUM1 PUF domain R3-SRH (Homo sapiens, UniProt Q14671 828-1176, C935S;Q939H). In short, it runs like this: as §1
In a further test the target is PUM1 PUF domain R7-RSS (Homo sapiens, UniProt Q14671 828-1176, S1079R;N1080S;E1083S). The essentials:
as §1

Another test addresses PUM1 PUF domain R3-LRG (Homo sapiens, UniProt Q14671 828-1176, C935L;Q939G). In short, it runs like this: as §1
The target in a further test is PUM1 PUF domain R5-SVT (Homo sapiens, UniProt Q14671 828-1176, C1007S;R1008V;Q1011T). In short, it runs like this:
as §1

The next test has as its target PUM1 PUF domain R4-SPI (Homo sapiens, UniProt Q14671 828-1176, N971S;H972P;Q975I). In short, it runs like this: as §1
A further test concerns the target PUM1 PUF domain R4-WAK (Homo sapiens, UniProt Q14671 828-1176, N971W;H972A;Q975K). The essentials: as §1
The target in another test is PUM1 PUF domain R1-KSA (Homo sapiens, UniProt Q14671 828-1176, S863K;R864S;Q867A). The essentials:
as §1

In PMC8384837, “Expanding the binding specificity for RNA recognition by a PUF domain” one finds binding signal data, which are given here for eleven sequences.

Sequence of PUM1 PUF domain R4-GNG (Q14671 828-1176 N971G/H972N/Q975G): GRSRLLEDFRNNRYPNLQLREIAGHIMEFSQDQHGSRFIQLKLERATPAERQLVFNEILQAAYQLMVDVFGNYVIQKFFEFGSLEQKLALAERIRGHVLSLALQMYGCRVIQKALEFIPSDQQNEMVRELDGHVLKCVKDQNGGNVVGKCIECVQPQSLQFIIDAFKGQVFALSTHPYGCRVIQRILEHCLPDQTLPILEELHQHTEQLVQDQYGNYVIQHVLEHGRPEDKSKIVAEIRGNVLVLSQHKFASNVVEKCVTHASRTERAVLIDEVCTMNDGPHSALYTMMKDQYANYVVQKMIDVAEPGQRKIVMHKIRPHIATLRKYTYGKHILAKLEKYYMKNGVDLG
Sequence of PUM1 PUF domain R5-HRS (Q14671 828-1176 C1007H/Q1011S): as the sequence (Q14671 828-1176 N971G/H972N/Q975G) above, with G144N, N145H, G148Q, C180H, Q184S counted along it

On to “GGCUAGAACUAGUGGAUCCCCCGGCGCCCGGCGGCUCGAGCCCGGGUAAGUGUCAAUAGUCUGCAUGCCGCCGGGCGCCAUGCCUGCAGGUCGACUCUAGAAAACAUG”, for which the binding signal with PUM1 PUF domain R5-HRS is 2.88 log2 enrichment (interaction score). Still for that read-out and setting: as for “GGCUAGAACUAGUGGAUCCCCCGGCGCCCGGCGGCUCGAGCCCGGGUAAGUGUUAAUAGUCUGCAUGCCGCCGGGCGCCAUGCCUGCAGGUCGACUCUAGAAAACAUG”, the figure is 4.01 log2 enrichment (interaction score). Take “GGCUAGAACUAGUGGAUCCCCCGGCGCCCGGCGGCUCGAGCCCGGGUAAGUGUAAAUAGUCUGCAUGCCGCCGGGCGCCAUGCCUGCAGGUCGACUCUAGAAAACAUG”: the binding signal was 1.49 log2 enrichment (interaction score) with PUM1 PUF domain R4-GNG, 3.23 log2 enrichment (interaction score) with PUM1 PUF domain R3-DHR and 4.37 log2 enrichment (interaction score) with PUM1 PUF domain R3-SRH. Turning to “GGCUAGAACUAGUGGAUCCCCCGGCGCCCGGCGGCUCGAGCCCGGGUAAGUUUAAAUAGUCUGCAUGCCGCCGGGCGCCAUGCCUGCAGGUCGACUCUAGAAAACAUG”, in the test with PUM1 PUF domain R7-RSS, the binding signal was 2.76 log2 enrichment (interaction score). For the sequence “GGCUAGAACUAGUGGAUCCCCCGGCGCCCGGCGGCUCGAGCCCGGGUAAGUGUAAUUAGUCUGCAUGCCGCCGGGCGCCAUGCCUGCAGGUCGACUCUAGAAAACAUG”, in the test with PUM1 PUF domain R3-LRG, the binding signal is 0.54 log2 enrichment (interaction score). “GGCUAGAACUAGUGGAUCCCCCGGCGCCCGGCGGCUCGAGCCCGGGUAAGUGUGAAUAGUCUGCAUGCCGCCGGGCGCCAUGCCUGCAGGUCGACUCUAGAAAACAUG”: the binding signal was 3.92 log2 enrichment (interaction score) in the test with PUM1 PUF domain R5-SVT and 0.46 log2 enrichment (interaction score) with PUM1 PUF domain R5-HRS. Consider “GGCUAGAACUAGUGGAUCCCCCGGCGCCCGGCGGCUCGAGCCCGGGUAAGUGUACAUAGUCUGCAUGCCGCCGGGCGCCAUGCCUGCAGGUCGACUCUAGAAAACAUG”, for which the binding signal with PUM1 PUF domain R4-SPI is 0.54 log2 enrichment (interaction score); with PUM1 PUF domain R4-GNG, 2.39 log2 enrichment (interaction score). For the sequence “GGCUAGAACUAGUGGAUCCCCCGGCGCCCGGCGGCUCGAGCCCGGGUAAGUGUAAGUAGUCUGCAUGCCGCCGGGCGCCAUGCCUGCAGGUCGACUCUAGAAAACAUG”, in the test with PUM1 PUF domain R3-LRG, the binding signal is 3.85 log2 enrichment (interaction score). With “GGCUAGAACUAGUGGAUCCCCCGGCGCCCGGCGGCUCGAGCCCGGGUAAGUGUAUAUAGUCUGCAUGCCGCCGGGCGCCAUGCCUGCAGGUCGACUCUAGAAAACAUG”, the binding signal with PUM1 PUF domain R4-SPI is 2.21 log2 enrichment (interaction score); with PUM1 PUF domain R4-GNG, 3.28 log2 enrichment (interaction score); with PUM1 PUF domain R4-WAK, 2.71 log2 enrichment (interaction score). As to “GGCUAGAACUAGUGGAUCCCCCGGCGCCCGGCGGCUCGAGCCCGGGUAAGUGUAAAUCGUCUGCAUGCCGCCGGGCGCCAUGCCUGCAGGUCGACUCUAGAAAACAUG”, the binding signal with PUM1 PUF domain R1-KSA was 3.27 log2 enrichment (interaction score). As for “GGCUAGAACUAGUGGAUCCCCCGGCGCCCGGCGGCUCGAGCCCGGGUAAGUCUAAAUAGUCUGCAUGCCGCCGGGCGCCAUGCCUGCAGGUCGACUCUAGAAAACAUG”, the binding signal with PUM1 PUF domain R7-RSS is 1.34 log2 enrichment (interaction score).
